# Measured values published in the supplement of paper PMC5641865, “A screen for kinase inhibitors identifies antimicrobial imidazopyridine aminofurazans as specific inhibitors of the Listeria monocytogenes PASTA kinase PrkA” (The Journal of Biological Chemistry, 2017).
# ± gives the standard deviation of the averaged measurements.
# System: Listeria monocytogenes 10403S
# Experiment: growth inhibition relative to ceftriaxone-alone control; higher = stronger potentiation of ceftriaxone growth inhibition
# Settings: 10 µM; ceftriaxone 1 ug/ml; 12 h
# 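Further: End-point A600 read in BHI broth at 37 °C with 2% DMSO, inhibition computed as (1 − OD with compound plus ceftriaxone ÷ OD with ceftriaxone only) × 100.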
row,SMILES,growth inhibition
1,CN1CCC(n2cnc(-c3ccc(F)cc3)c2-c2ccnc(NCCO)n2)CC1,-2.88 ± 2.5%
2,Cc1ccc(C(=O)Nc2cccc(C(F)(F)F)c2)cc1Nc1nc(-c2cccnc2)nc2c1cnn2C,-1.9 ± 16%
3,NS(=O)(=O)c1ccc(Nc2cc(-c3ccc(O)c(F)c3)n[nH]2)cc1,10.1 ± 4.6%
4,NS(=O)(=O)c1cccc(-c2ccc3c(NC(=O)C4CC4)n[nH]c3c2)c1,0.81 ± 3.7%
5,Nc1nccc(-c2c(-c3ccc(F)cc3)ncn2C2CCC(O)CC2)n1 (stereo unspecified),-2.07 ± 1.6%
6,COc1cc2/c(=N/c3ccc(Br)cc3F)nc[nH]c2cc1OCC1CCN(C)CC1 [Vandetanib (Zactima)],24.2 ± 29%
7,COc1ccc2c(OCc3nnc4ccc(-c5ccccc5)nn34)ccnc2c1,11.6 ± 13%
8,CS(=O)(=O)CCNCc1nc(-c2ccc3ncnc(Nc4ccc(F)c(Cl)c4)c3c2)cs1,1.67 ± 6.4%
9,Cc1cc(Nc2cc(N3CCN(C)CC3)nc(/C=C/c3ccccc3)n2)n[nH]1,85.7 ± 18%
10,Cc1c(CN2CCN(C(=O)[C@H](C)O)CC2)sc2c(N3CCOCC3)nc(-c3cnc(N)nc3)nc12,22.8 ± 8.1%
11,COc1cc(Nc2ncc(-c3ccccc3)o2)cc(OC)c1OC,1.14 ± 0.11%
12,NC(=O)c1ccc(N(C(N)=O)c2c(F)cccc2F)nc1-c1ccc(F)cc1F,3.69 ± 12%
13,Cc1ccc(C(=O)NC(C)C)cc1-c1ccc(C(=O)NCC2CC2)cc1,-1.2 ± 0.17%
14,Cc1ccc(Nc2ccnc(Nc3cccc(C(N)=O)c3)n2)cc1O,-4.84 ± 3.2%
15,COc1ccc2[nH]c3c4[nH]c5ccc(OC)cc5c4c4c(c3c2c1)C(=O)NC4=O,-8.86 ± 4.5%
16,COc1ccc(-c2nn3ncccc3c2-c2ccnc(Nc3cccc(C(F)(F)F)c3)n2)cc1,2.98 ± 4.9%
